In the library only some 3.5% were active in any assay of this set; here they are far more common.
MITF primary: human MITF inhibition, primary screen | AlphaScreen MITF homodimerization, bead proximity signal | O75030 | inhibition, % at 2.6 µM | 0.91% of 650,000 active; in the data active means inhibition above about 50%;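 further: 0% = vehicle wells with protein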
GPR151 ag: activators of human GPR151; Q8TDV0; PathHunter beta-arrestin GPR151 cells, luminescence; activation, % at 11.2 µM; 1% of 650,000 active; in the data active means activation above about 4.9%;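 further: 0% = median of compound wells and 100% = cells with positive control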
Target sequence (Q8TDV0 whole entry, looked up): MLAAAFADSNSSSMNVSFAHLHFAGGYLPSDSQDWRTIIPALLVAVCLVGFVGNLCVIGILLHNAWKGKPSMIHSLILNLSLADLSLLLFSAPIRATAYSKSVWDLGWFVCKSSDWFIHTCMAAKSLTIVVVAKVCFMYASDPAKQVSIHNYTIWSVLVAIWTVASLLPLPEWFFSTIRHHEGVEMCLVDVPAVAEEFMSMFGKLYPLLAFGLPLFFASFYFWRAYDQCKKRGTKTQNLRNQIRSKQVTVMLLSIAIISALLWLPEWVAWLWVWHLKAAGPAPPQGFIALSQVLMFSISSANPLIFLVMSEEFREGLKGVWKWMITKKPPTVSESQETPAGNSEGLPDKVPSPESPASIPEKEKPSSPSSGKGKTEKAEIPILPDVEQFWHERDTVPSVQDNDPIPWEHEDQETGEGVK
TEAD-YAP block: TEAD-YAP interaction inhibition; HEK-TIYL cells, TEAD-Gal4/YAP UAS-luciferase luminescence; inhibition, % at 9.12 µM; 1.4% of 640,000 active; AID 1259422; in the data active means inhibition above about 32%;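 further: 0% = median of test compound wells and 100% = reference inhibitor wells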
FBW7 activator: human FBW7 E3 ligase activation, primary screen | AlphaScreen FBW7–phospho-cyclin E peptide binding, activator screen | 0.13% of 650,000 active | normalized activity (activation), % at 26.1 µM | AID 1259310 | Q969H0; in the data active means normalized activity above about 1.9%;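 further: purified mutant Fbw7 with reduced substrate affinity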
An asterisk follows results filed as active.

SMILES	MITF primary	GPR151 ag	TEAD-YAP block	FBW7 activator
O=C1c2ccc([N+](=O)[O-])cc2C(=O)N1c1ccc(I)cc1	7	-1	4	2.2*
COc1ccc(C2C(C(=O)OCCc3ccccc3)=C(C)NC3=C2C(=O)CC(c2ccccc2)C3)cc1 (stereo not drawn)	7	1	0	2
COCCCNc1nccn2c(-c3cccc(NC(C)=O)c3)cnc12	17	-5	90*	0
O=C(CSc1nc(Nc2ccc(F)c(F)c2)c2ccccc2n1)NCC1CCCO1 (stereo not drawn)	6	-1	0	0
O=C(NCCn1ccc2ccccc21)c1cc([N+](=O)[O-])ccc1Cl	11	0	33*	0
O=C1CN(C(=O)COC(=O)c2cc(-c3cccs3)nc3ccccc23)c2ccccc2N1	55*	-1	7	0
COc1cc(Nc2nc3ccccc3n3cnnc23)cc(OC)c1OC	-4	-1	-4	0
c1ccc(-n2cnc3c(NCc4nc5ccccc5[nH]4)nc(Nc4ccc(-n5ccnc5)cc4)nc32)cc1	2	-1	57*	0
O=C(NCC(c1cccs1)N1CCOCC1)c1ccc(Cl)s1 (stereo not drawn)	-8	0	57*	0
CCCCOC(=O)c1ccccc1C(=O)c1ccc2nc(NC(=O)OC)[nH]c2c1	3	0	39*	0
CCOCCn1c(=NC(=O)c2cccc(OC)c2OC)sc2ccccc21	11	-5	74*	0
Cc1ncc(CO)c(/C=N/Nc2nc3ccccc3[nH]2)c1O	86*	1	-11	-1
COc1cccc(C2c3c(oc4ccc(C)cc4c3=O)C(=O)N2CCN2CCOCC2)c1 (stereo not drawn)	-6	1	-18	0
O=C(NN1C(=O)/C(=C/c2ccc(O)cc2)SC1=S)c1cccc(O)c1	0	-1	-3	0
Cc1cc(C(=O)COC(=O)c2ccc(O)cc2O)c(C)n1-c1ccccc1	9	-1	64*	0
CC(C)c1nnc(SCC(=O)NC(N)=O)n1N	2	1	2	0
COc1ccc(Cl)cc1NC(=O)CSc1nc(N)cc(N)n1	0	0	-8	0
Cc1ccccc1NC(=O)C1CCCN1S(=O)(=O)c1cccc2nsnc12 (stereo not drawn)	-2	0	-14	0
CC1CCc2nc(/C(C#N)=C\c3ccco3)sc2C1 (stereo not drawn)	-2	-1	70*	0
CS(=O)(=O)c1ccc(-c2ccc3c(c2)CC(CNC(=O)/C=C/c2cccnc2)O3)cc1 (stereo not drawn)	-1	1	39*	0
Cc1ccc(CS(=O)Cc2ccc(C(=O)N3CCN(c4ccccc4)CC3)o2)cc1 (stereo not drawn)	11	-1	17	1
Cc1ccc(C(=O)Oc2ccc(-c3nc4ccc(C)cc4s3)cc2)cc1	-5	-1	39*	0
Cc1ccsc1CN1CCN(c2ncccn2)CC1	22	0	3	0
Cc1cccc(NC(=O)C2CCCN(S(=O)(=O)c3ccc4c(c3)oc(=O)n4C)C2)c1 (stereo not drawn)	0	1	-11	0
C=CCNC(=O)c1cc(-c2ccc(O)cc2)on1	6	-1	34*	0
SMILES	MITF primary	GPR151 ag	TEAD-YAP block	FBW7 activator
CCCNc1ccc2ncc(-c3cccc(NC(C)=O)c3)n2n1	6	1	56*	1
Cc1c(NC(=O)c2ccccc2I)cccc1-c1nc2cc(Cl)ccc2o1	7	0	-15	0
COC(=O)c1cnn2c(C(F)(F)F)cc(-c3ccc(C)cc3)nc12	-4	0	-10	0
Cc1ccc(C2CC(=O)C=C(NCCc3ccccc3)C2)cc1 (stereo not drawn)	14	0	-7	0
Cc1ccc(C(=O)Nc2ccc(O)c(C)c2)cc1	-5	-5	93*	0
CC(=O)Nc1cccc(-c2cnc3c(NCCc4cccnc4)nccn23)c1	13	-2	65*	0
Cc1ccn2cc(-c3ccc(NC(=O)COc4ccccc4)cc3)nc2c1	-5	-1	-37	0
COCCCN1C(=O)c2[nH]nc(-c3ccccc3O)c2C1c1ccc(C)cc1 (stereo not drawn)	-6	-1	43*	0
O=[N+]([O-])c1ccccc1OCCOCCOc1ccccc1[N+](=O)[O-]	3	0	-4	0
CCn1nc(C)c(CNC(=O)CN2Cc3ccccc3OC(c3ccsc3)C2)c1C (stereo not drawn)	-1	0	19	0
COc1ccccc1N1CCN(C2CCCN(Cc3ccncc3)C2)CC1 (stereo not drawn)	6	0	7	0
COC(=O)CC1(O)c2ccccc2C(=O)N1Cc1ccccc1 (stereo not drawn)	12	1	7	0
O=[N+]([O-])c1ccc(Br)c2ccncc12	19	4	62*	0
CCOc1ccc(N2CSC3=C(C#N)C(c4cccs4)CC(=O)N3C2)cc1 (stereo not drawn)	-13	1	-10	0
CCC(C)NC(=O)Cn1nnc(-c2cccnc2)n1 (stereo not drawn)	41	-1	11	0
Fc1ccc(Nc2nc3nonc3n3nnnc23)cc1	6	-6	46*	0
Cc1ccc(-c2cnc3ccc(NCc4ccc5c(c4)OCO5)nn23)cc1	8	0	48*	0
Cc1ccc(NC(=O)/C=C/c2ccco2)nc1	3	-1	24	0
O=C(Nc1nc(-c2ccccc2)cs1)c1ncn[nH]1	47	0	-19	-1
OCCNc1nc(Nc2nccc3ccccc23)nc2c1ncn2-c1ccsc1	0	1	58*	0
Cc1cc(C)cc(N=C2NC(=O)/C(=C/c3ccc(O)cc3)S2)c1	16	-1	12	-1
Cc1ccc(C2=NNC(c3ccc(O)cc3O)S2)cc1 (stereo not drawn)	10	-1	80*	1
COc1cc(NC(=O)c2cccc(-c3cccc(C(C)=O)c3)n2)cc(OC)c1OC	-3	2	36*	0
CCC(=O)Nc1nc(C)c(-c2csc(Nc3ccc(NC(C)=O)cc3)n2)s1	13	-2	44*	0
Cc1ccc(C(=O)c2oc3ccc(N)cc3c2C)cc1	-5	0	54*	0
COc1ccc(-c2cc(Nc3cc(OC)c(OC)c(OC)c3)nc(N)n2)cc1	-17	2	41*	0
CCOC(=O)C1=C(C)NC2=C(C(=O)CC(c3cccs3)C2)C1c1ccsc1 (stereo not drawn)	8	0	55*	0
Cc1ccc(N=Cc2ccc(O)c(O)c2O)cc1F	69*	-1	10	0
Cc1cc(C(C)(C)C)ccc1OCCOCCN1CCN(C)CC1	49	0	-5	0

From PubChem
